# Compounds without any hit were thinned out: in the full panel of roughly 83,000, 20% have a hit.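 Growth was measured after 48 h exposure to one concentration of compound in 96-well plates. Values under 10 count as active.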 The source made the active and inactive calls.
# Test system: OVCAR-5 ovarian
# Assay: NCI-60 one-dose screen, 48 h (100 = growth as untreated, 0 = no growth, -100 = all killed)
# Settings: 10 µM unless noted
row,Compound,growth
1,Cc1ccc(-c2nc([P+](c3ccccc3)(c3ccccc3)c3ccccc3)c(N3CCOCC3)o2)cc1,18.9% (inactive)
2,Cc1cc(N2CCCCC2)nc(N(CCNc2ccnc3cc(Cl)ccc23)Cc2ccco2)n1,50.2% (inactive)
3,Cc1cc(C)c(NC(=O)c2sc3nc4c(cc3c2N)CCCC4)c(C)c1,90.8% (inactive)
4,CCNCCCn1c2c(c3ccc([N+](=O)[O-])cc3c1=O)C(=O)c1cc(OC)cnc1-2,12.3% (inactive)
5,CCCC(=O)N1CCCCC1CC (stereo unspecified),87.5% (inactive)
6,C#CCn1c(C)cc(C)c(C#N)c1=O,99.9% (inactive)
7,Cc1cc2nc3c4cc([N+](=O)[O-])cc([N+](=O)[O-])c4n(CCN(C)C)c3nc2cc1C,87.8% (inactive)
8,Cn1c(/C(C#N)=C/c2ccc3ccccc3c2)cc2ccccc21,34.4% (inactive)
9,CC(=O)O[C@H]1CC[C@]2(C)[C@H]3C(=O)C=C4[C@@H]5C[C@](C)(C(=O)N6CCCNCC6)CC[C@]5(C)CC[C@@]4(C)[C@]3(C)CC[C@H]2C1(C)C,8.24% (active)
10,Cc1cc(N(CCNc2ccnc3cc(Cl)ccc23)Cc2ccco2)nc(Cl)n1,-37.5% (active)
11,COc1ccc2c(c1)c(-c1nc(-c3cn(C)c4ncccc34)cs1)cn2CCCN1CCCCC1,85.3% (inactive)
12,NC(Cc1ccc(O)cc1)C(=O)N/N=C/c1ccccc1O (stereo unspecified),110% (inactive)
13,CC(=O)NC1=C(C#N)C(c2ccccc2Cl)c2c(ccc3ccccc23)O1 (stereo unspecified),86.3% (inactive)
14,COC(=O)[C@]12CC[C@@H](C)[C@H](C)[C@@H]1C1=CC[C@@H]3[C@@]4(C)C=C(O)C(=O)C(C)=C4CC[C@@]3(C)[C@]1(C)CC2,64.5% (inactive)
15,N#Cc1c(-c2ccc(O)cc2)c2c(N)nn(-c3ccccc3)c2[nH]c1=O,105% (inactive)
16,CCN(CC)CCCCCNc1cc(OC(=O)c2ccccc2)cc2cccnc12,121% (inactive)
17,Clc1ccc(Cn2cc(-c3nc4ccc(Br)nc4n3Cc3ccc(Cl)cc3)c3cccnc32)cc1,96.9% (inactive)
18,Cn1c2c(Cl)c(Cl)ccc2c2c(C#N)c[nH]c(=O)c21,123% (inactive)
19,COc1ccc(C(=O)/C=C/c2cc(-c3cc(OC)c(OC)c(OC)c3)n[nH]2)cc1OC,32.9% (inactive)

row,Compound,growth
1,COC1=C(Br)C(=O)C(OC)=C(Br)C1=O,113% (inactive)
2,CN(C)c1ccc(N)c2ccccc12,75.4% (inactive)
3,Cc1cc(C=O)c(C)c2c1[nH]c1ccccc12,62.4% (inactive)
4,N#CC1=C(N)Oc2c(sc3c(F)cccc23)C1c1ccc(Cl)cc1 (stereo unspecified),82.1% (inactive)
5,COc1ccc(C2C(C#N)=C(N)Oc3c2sc2c(F)cccc32)cc1 (stereo unspecified),69.3% (inactive)
6,C=COCCCCCCCCCCCCCCCCCC,106% (inactive)
7,O=C1C=Cc2ncccc2C1=O,106% (inactive)
8,O=C1c2ccccc2C(=Cc2ccccc2)c2ccccc21,43.3% (inactive)
9,CN(C)c1ccc(C(=O)c2ccc(N(C)C)c(N)c2)cc1N,75.7% (inactive)
10,O=C1c2cccc3cccc(c23)C(=O)N1CC#Cc1ccc2c3c(cccc13)C(=O)N(CCN1CCNCC1)C2=O,92.1% (inactive)
11,C=C1CC[C@@H](C(=O)OC)Cc2nc(C)ccc21,98.4% (inactive)
12,N#C/C(=C\c1ccc(-c2ccccc2)o1)c1nc(-c2ccco2)cs1,53.8% (inactive)
13,O=C(/C=C\c1ccc2c(c1)OCO2)/C=C/c1ccc2c(c1)OCO2,108% (inactive)
14,Cc1ccc(-c2nc3ccc(Cl)cc3c(=O)n2N2C(=O)CSC2c2ccccc2Cl)cc1 (stereo unspecified),82.7% (inactive)
15,CC(=O)OC[C@]12CC[C@@H](/C(C)=N/O)[C@@H]1[C@H]1CC[C@@H]3[C@@]4(C)CCCNC(C)(C)[C@@H]4CC[C@@]3(C)[C@]1(C)CC2,103% (inactive)
16,C=C1C(=O)O[C@H]2[C@H]1CC/C(COC(=O)NCc1c[nH]c3ccccc13)=C\CC[C@@]1(C)O[C@@H]21,86.1% (inactive)
17,O=C1c2cccc3cccc(c23)C(=O)N1CC#Cc1ccc2c3c(cccc13)C(=O)N(CCO)C2=O,105% (inactive)
18,Cc1cc(N2CCOCC2)nc(N(CCCNc2ccnc3cc(Cl)ccc23)Cc2ccco2)n1,38.9% (inactive)
19,Cn1c2ccccc2c2c3c(c4c5cccnc5[nH]c4c21)C(=O)N(O)C3=O,104% (inactive)

# Test system: OVCAR-4 ovarian
# Assay: as above
# Settings: 10 µM unless noted
row,Compound,growth
1,Cc1ccc(-c2nc([P+](c3ccccc3)(c3ccccc3)c3ccccc3)c(N3CCOCC3)o2)cc1,12.3% (inactive)
2,Cc1cc(N2CCCCC2)nc(N(CCNc2ccnc3cc(Cl)ccc23)Cc2ccco2)n1,43.2% (inactive)
3,Cc1cc(C)c(NC(=O)c2sc3nc4c(cc3c2N)CCCC4)c(C)c1,60.9% (inactive)
4,CCNCCCn1c2c(c3ccc([N+](=O)[O-])cc3c1=O)C(=O)c1cc(OC)cnc1-2,10.4% (inactive)
5,CCCC(=O)N1CCCCC1CC (stereo unspecified),102% (inactive)
6,C#CCn1c(C)cc(C)c(C#N)c1=O,105% (inactive)
7,Cc1cc2nc3c4cc([N+](=O)[O-])cc([N+](=O)[O-])c4n(CCN(C)C)c3nc2cc1C,90.8% (inactive)
8,Cn1c(/C(C#N)=C/c2ccc3ccccc3c2)cc2ccccc21,56.5% (inactive)
9,CC(=O)O[C@H]1CC[C@]2(C)[C@H]3C(=O)C=C4[C@@H]5C[C@](C)(C(=O)N6CCCNCC6)CC[C@]5(C)CC[C@@]4(C)[C@]3(C)CC[C@H]2C1(C)C,-5.14% (active)
10,Cc1cc(N(CCNc2ccnc3cc(Cl)ccc23)Cc2ccco2)nc(Cl)n1,-59.7% (active)
11,COc1ccc2c(c1)c(-c1nc(-c3cn(C)c4ncccc34)cs1)cn2CCCN1CCCCC1,74.7% (inactive)
12,NC(Cc1ccc(O)cc1)C(=O)N/N=C/c1ccccc1O (stereo unspecified),90.1% (inactive)
13,CC(=O)NC1=C(C#N)C(c2ccccc2Cl)c2c(ccc3ccccc23)O1 (stereo unspecified),88.8% (inactive)
14,COC(=O)[C@]12CC[C@@H](C)[C@H](C)[C@@H]1C1=CC[C@@H]3[C@@]4(C)C=C(O)C(=O)C(C)=C4CC[C@@]3(C)[C@]1(C)CC2,37.8% (inactive)
15,N#Cc1c(-c2ccc(O)cc2)c2c(N)nn(-c3ccccc3)c2[nH]c1=O,113% (inactive)
16,CCN(CC)CCCCCNc1cc(OC(=O)c2ccccc2)cc2cccnc12,80.9% (inactive)
17,Clc1ccc(Cn2cc(-c3nc4ccc(Br)nc4n3Cc3ccc(Cl)cc3)c3cccnc32)cc1,87.6% (inactive)
18,Cn1c2c(Cl)c(Cl)ccc2c2c(C#N)c[nH]c(=O)c21,99.5% (inactive)
19,COc1ccc(C(=O)/C=C/c2cc(-c3cc(OC)c(OC)c(OC)c3)n[nH]2)cc1OC,13.3% (inactive)

row,Compound,growth
1,COC1=C(Br)C(=O)C(OC)=C(Br)C1=O,96.8% (inactive)
2,CN(C)c1ccc(N)c2ccccc12,27.7% (inactive)
3,Cc1cc(C=O)c(C)c2c1[nH]c1ccccc12,87.8% (inactive)
4,N#CC1=C(N)Oc2c(sc3c(F)cccc23)C1c1ccc(Cl)cc1 (stereo unspecified),62.8% (inactive)
5,COc1ccc(C2C(C#N)=C(N)Oc3c2sc2c(F)cccc32)cc1 (stereo unspecified),65.7% (inactive)
6,C=COCCCCCCCCCCCCCCCCCC,109% (inactive)
7,O=C1C=Cc2ncccc2C1=O,111% (inactive)
8,O=C1c2ccccc2C(=Cc2ccccc2)c2ccccc21,6.28% (active)
9,CN(C)c1ccc(C(=O)c2ccc(N(C)C)c(N)c2)cc1N,47% (inactive)
10,O=C1c2cccc3cccc(c23)C(=O)N1CC#Cc1ccc2c3c(cccc13)C(=O)N(CCN1CCNCC1)C2=O,85.3% (inactive)
11,C=C1CC[C@@H](C(=O)OC)Cc2nc(C)ccc21,103% (inactive)
12,N#C/C(=C\c1ccc(-c2ccccc2)o1)c1nc(-c2ccco2)cs1,11% (inactive)
13,O=C(/C=C\c1ccc2c(c1)OCO2)/C=C/c1ccc2c(c1)OCO2,84.9% (inactive)
14,Cc1ccc(-c2nc3ccc(Cl)cc3c(=O)n2N2C(=O)CSC2c2ccccc2Cl)cc1 (stereo unspecified),14.4% (inactive)
15,CC(=O)OC[C@]12CC[C@@H](/C(C)=N/O)[C@@H]1[C@H]1CC[C@@H]3[C@@]4(C)CCCNC(C)(C)[C@@H]4CC[C@@]3(C)[C@]1(C)CC2,53.9% (inactive)
16,C=C1C(=O)O[C@H]2[C@H]1CC/C(COC(=O)NCc1c[nH]c3ccccc13)=C\CC[C@@]1(C)O[C@@H]21,58.1% (inactive)
17,O=C1c2cccc3cccc(c23)C(=O)N1CC#Cc1ccc2c3c(cccc13)C(=O)N(CCO)C2=O,92.7% (inactive)
18,Cc1cc(N2CCOCC2)nc(N(CCCNc2ccnc3cc(Cl)ccc23)Cc2ccco2)n1,50.4% (inactive)
19,Cn1c2ccccc2c2c3c(c4c5cccnc5[nH]c4c21)C(=O)N(O)C3=O,71.3% (inactive)

# Reference: PubChem BioAssay (NCI)
